# From PubChem
# Most compounds without a hit are left out; they make up all but 2.8% or so of the library.
# ATXN2 expr inh – inhibitors of ATXN2 expression | 0.72% of 360,000 active | Potency, µM (highest dose often 57 µM), for inactives: top-dose activity change, negative = inhibition, actives largely listed as inhibitors | AID 1745845 | HEK-293 ATXN2-luciferase reporter, luminescence, 24 h; also: potency is read from the fitted curve at half-maximal effect; % is scaled to controls: 0 for no effect and ±100 for the full control effect; nearly all actives have a fitted effect of over 55% in size
#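 qHTS (up to 57 uM final) was run with 24 h compound exposure of reporter cells at 37 °C. Each well was multiplexed: SteadyGlo luminescence measured ATXN2-luciferase expression after a fluorogenic Gly-Phe-AFC viability readout (25 uM final).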
# Six1-Eya2 inh – inhibitors of human Six1/Eya2 interaction. AlphaScreen GST-Six1/His-Eya2 binding, biochemical; hits give low values. AID 651725. activity change, % (test concentration not listed). Q15475+O00167. 0.56% of 360,000 active; in the data active = activity change below about -65%; inconclusive = mostly about -30% to -63%; also: % is scaled to controls: 0 for no effect and ±100 for the full control effect
#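 GST-Six1 + His-Eya2 (5X stock: 250/500 nM); Tris pH 8.0, 300 mM NaCl, 0.05% BSA, 0.02% Tween 20; GSH donor/Ni acceptor beads; 1 h 37 °C dark; AlphaScreen readout.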
# HepG2 tox-1 – HepG2 cytotoxicity, counter-screen for TGF-b inhibitors; Potency, µM (highest dose often 46.1 µM), without a hit: at the top dose activity change, negative = cytotoxicity, most hits filed as cytotoxic; HepG2 CAGA-GFP viability, ATP luminescence, 18 h; 0.76% of 410,000 active; also: potency is read from the fitted curve at half-maximal effect
#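 CellTiter-Glo luminescence gave cytotoxicity after 18 hours at 37 degrees C. The cells were HepG2 CAGA-GFP in 1% FBS DMEM, stimulated with 500 pg/mL TGF-beta after compound addition. %Activity was normalised to no-cell wells (complete cell-killing) and DMSO (no toxicity), and curves were fitted and classified.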
# TGFb SMAD3 inh – inhibitors of TGF-b signaling. 1.2% of 410,000 active. Potency, µM (series often up to 46.1 µM), for inactives: top-dose activity, negative = inhibition, hits mostly inhibitors. HepG2 CAGA-GFP TGF-b/SMAD3 reporter, GFP fluorescence, 18 h; TGF-beta stimulated, 500 pg/mL final. AID 588855; also: potency is read from the fitted curve at half-maximal effect; % is scaled to controls: 0 for no effect and ±100 for the full control effect; nearly all actives have a fitted effect of over 65% in size
#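 First, reporter cells (HEPG2 CAGA-GFP) rested 2 h at 37 degrees C. Next, compounds were pinned in and TGF-beta added to 500 pg/mL final. After 18 h, GFP was imaged per cell and summed per well.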
# ATXN viability – cell viability loss in ATXN counter-screen | Potency, µM (titrated, usually from 56.7 µM), hits mostly cytotoxic | S2 cells (HEK-293 line with an ATXN2-luciferase reporter) viability, CellTiter-Fluor protease fluorescence, 24 h | AID 651635 | 0.49% of 400,000 active; also: potency is read from the fitted curve at half-maximal effect; nearly all actives have a fitted effect of over 40% in size
# CtBP-E1A blk – blocks the CtBP interaction with E1A; AlphaScreen GST-E1A/His-CtBP binding, 1536-well; hits give low values; activity change, % (test concentration not listed); 0.49% of 340,000 active; in the data active = activity change below about -65%; inconclusive = mostly about -30% to -63%; also: % is scaled to controls: 0 for no effect and ±100 for the full control effect
#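 AlphaScreen with 125 nM GST-E1A and 125 nM His-CtBP (5X stocks) in Tris pH 8.0, 300 mM NaCl, BSA, Tween 20, TCEP. Compounds preincubated 2 h at 37 deg C, then glutathione donor/nickel acceptor beads added for 1 h at 37 deg C in dark.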
# TGFb CAGA inh – TGF-b pathway inhibition, cherry-pick retest; 63% of 1,600 active; Potency, µM (highest dose often 46.1 µM), without a hit: at the highest dose activity, negative = inhibition, actives largely listed as inhibitors; AID 720534; shares compounds with TGFb SMAD3 inh; HepG2 CAGA-GFP TGF-b reporter, GFP fluorescence, 18 h; cells stimulated with TGF-beta, 500 pg/mL; also: potency is read from the fitted curve at half-maximal effect; % is scaled to controls: 0 for no effect and ±100 for the full control effect; nearly all actives have a fitted effect of over 65% in size
# HepG2 tox-2 – HepG2 cytotoxicity, TGF-b inhibitor counterscreen; shares compounds with TGFb SMAD3 inh; HepG2 CAGA-GFP viability, ATP luminescence, 18 h; cells stimulated with TGF-beta, 500 pg/mL; Potency, µM (titrated, usually from 46.1 µM), for inactives: at the highest dose activity, negative = cytotoxicity, usual class: inhibitors; 27% of 1,600 active; AID 720535; also: potency is read from the fitted curve at half-maximal effect; % is scaled to controls: 0 for no effect and ±100 for the full control effect; nearly all actives have a fitted effect of over 70% in size
# CCL64 TGFb inh – TGF-b inhibition, CCL64 orthogonal assay; Potency, µM (highest dose often 46.1 µM), without a hit: at the highest dose activity, negative = inhibition, hits mostly inhibitors; CCL64 CAGA-GFP reporter, TGF-b stimulated, GFP fluorescence, 18 h; shares compounds with TGFb SMAD3 inh; AID 720536; 41% of 1,600 active; also: potency is read from the fitted curve at half-maximal effect; nearly all actives have a fitted effect of over 65% in size
# TGFb COP inh – TGF-b inhibition validated with COP promoter; shares compounds with TGFb SMAD3 inh; HepG2 COP-GFP TGF-b reporter, GFP fluorescence, 18 h; cells stimulated by added recombinant TGF-beta; Potency, µM (highest dose often 46.1 µM), without a hit: at the highest dose activity, negative = inhibition, usual class: inhibitors; 3% of 1,600 active; also: potency is read from the fitted curve at half-maximal effect; nearly all actives have a fitted effect of over 70% in size
# * marks the source's active call; other numbers are inactive results; i = inactive; ? = inconclusive; . = not tested or not shown. Unless noted, calls follow the shape of the dose curve; as a rule, active = well fitted curve in the direction sought with a large enough effect; inconclusive = small, poorly fitted or top-dose-only effect, or another doubt; inactive = no such curve, though single readings can be large; an effect the other way counts as inactive or inconclusive.
SMILES,ATXN2 expr inh,Six1-Eya2 inh,HepG2 tox-1,TGFb SMAD3 inh,ATXN viability,CtBP-E1A blk,TGFb CAGA inh,HepG2 tox-2,CCL64 TGFb inh,TGFb COP inh
CCS(=O)(=O)c1ncc(Cl)c(C(=O)Nc2ccc(S(=O)(=O)N3CCCC(C)C3)cc2)n1 (stereo not drawn),8.9µM*,19,4.5µM*,4.5µM*,8.9µM*,-4,4.1µM*,5.2µM*,2.6µM*,7.3µM*
FC(F)(F)c1ccc(Nc2nc3ccc(Oc4ccnc(-c5ncc(C(F)(F)F)[nH]5)c4)cc3[nH]2)cc1,-12%,.,.,.,.,.,.,.,.,.
CC(C)C[C@H]1CN=C(Nc2ccccc2)N1CCc1cccc(F)c1,-31%,13,-26%,7.1µM*,i,-19,5.8µM*,?,13µM*,54%
COc1cccc(NC(=O)CC(=O)c2ccc([N+](=O)[O-])cc2)c1,.,-9,-12%,?,i,.,.,.,.,.
N#CC1(NC(=O)CSc2nnc(C3CC3)n2N)CCCCC1,.,11,-4%,5%,i,3,.,.,.,.
CC(=NO)c1cc(Br)c2cccc3c2c1CC3,.,0,-36%,?,i,1,.,.,.,.
Cc1c(Cl)cccc1NC(=O)CSc1nc(=O)n(Cc2ccncc2)c2c1CCC2,-1%,.,-28%,-11%,i,.,.,.,.,.
CC1Sc2ccc(S(=O)(=O)N3CCC(C(=O)Nc4ccc(Cl)cc4)CC3)cc2NC1=O (stereo not drawn),.,-1,-10%,20µM*,?,.,5.2µM*,?,?,30%
Cc1ccc(O)c(C(CC(=O)NC(C)C)c2ccccc2)c1 (stereo not drawn),-31%,1,-41%,?,i,0,.,.,.,.
CCn1c(CCCOc2ccc(Cl)cc2Cl)nnc1SCC(=O)Nc1cc(F)ccc1C,1%,2,4%,13µM*,i,7,13µM*,?,-16%,-9%
